MITF TRPM1 HTS: MITF TRPM1 promoter activation in melanoma cells; SK-MEL-5 TRPM1-promoter luciferase, 24 h; % of positive control, neutral wells = 0; activation, % at 12.5 µM; 0.75% of 300,000 active;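 active = mean activation of at least 80% with every replicate also reaching 80%; inconclusive = mean reaches 80% but some replicate falls short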;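 also: 0% = neutral control wells and 100% = parthenolide positive control wells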
MLL AF4-AF9 inh: inhibitors of human MLL-AF4/AF9 interaction. P42568. AlphaScreen, biotin-AF4 peptide binding to FLAG-AF9. inhibition, % at 10 µM. 0.47% of 350,000 active. AID 651704;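 active = every replicate reaching a set inhibition limit, whatever the replicate mean, cut at about 25% in these data; inconclusive = mean inhibition reaches that limit but some replicates miss it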;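 also: 0% = plate neutral control median and 100% = total signal loss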
Target sequence (P42568 whole entry, looked up): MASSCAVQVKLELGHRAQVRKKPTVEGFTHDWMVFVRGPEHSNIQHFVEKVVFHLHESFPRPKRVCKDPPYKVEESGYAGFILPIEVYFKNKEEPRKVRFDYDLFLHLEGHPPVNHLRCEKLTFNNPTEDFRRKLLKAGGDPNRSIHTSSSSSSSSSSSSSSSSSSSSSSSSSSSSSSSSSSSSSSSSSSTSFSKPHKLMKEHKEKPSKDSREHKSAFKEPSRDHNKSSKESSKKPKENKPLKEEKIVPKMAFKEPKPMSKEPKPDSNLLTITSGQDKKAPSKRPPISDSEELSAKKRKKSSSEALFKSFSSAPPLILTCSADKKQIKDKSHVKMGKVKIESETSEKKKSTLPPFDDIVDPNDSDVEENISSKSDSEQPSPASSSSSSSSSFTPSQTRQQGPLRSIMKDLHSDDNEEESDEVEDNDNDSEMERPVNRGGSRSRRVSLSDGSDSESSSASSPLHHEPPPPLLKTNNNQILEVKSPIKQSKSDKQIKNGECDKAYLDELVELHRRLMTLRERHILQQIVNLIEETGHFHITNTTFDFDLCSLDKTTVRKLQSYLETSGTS
Ecoli rRNA inh: inhibitors of bacterial rRNA selective over humanized ribosomes. E. coli WT GFP vs humanized-ribosome RFP mutants, fluorescence, 24 h; active compounds read low; DMSO median 0, no signal -100. GFP signal change (wild-type ribosome), % (no concentration beside the values). 1.6% of 350,000 active;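 active = significant combined selectivity score with lowered wild-type GFP, culture density cut under 30%, mutant RFP and density less affected; inactive = any of these conditions unmet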
Wnt bcat act: activators of Wnt/beta-catenin signaling | activation, % at 9.35 µM | 1.2% of 300,000 active | Wnt/beta-catenin reporter cell assay, activator, plate reader; in the data active = activation above about 30%, passing the limit was not always enough; inconclusive = no clear call, values can overlap the other calls;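 also: 0% = neutral control wells and 100% = positive control wells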
esBAF inh: blocks esBAF chromatin remodeling in mouse ES cells; AID 602393; Bmi1-luciferase knock-in reporter, 24 h; 100% = twice the neutral-well signal; 2% of 350,000 active; reporter increase, % at 12.5 µM; in the data active = activation above about 40%; inconclusive = no clear call, values can overlap the other calls;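 also: 0% = median of the plate's neutral control wells and 100% = double that signal; a rise in the Bmi1 reporter signal indicates esBAF inhibition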
* hit, by the source's call; ? = inconclusive; / = no result shown. Only some compounds are listed: those with a hit (about 3.7% of all), similar ones and a draw of the others.

SMILES | MITF TRPM1 HTS | MLL AF4-AF9 inh | Ecoli rRNA inh | Wnt bcat act | esBAF inh
C[C@@H]1CN([C@@H](C)CO)C(=O)c2cc(NC(=O)Nc3ccc4c(c3)OCO4)ccc2O[C@@H](C)CCCCO[C@@H]1CN(C)S(=O)(=O)c1cn(C)cn1 | / | 4.0 | -3.5 | / | 46.8*
Cc1noc(C)c1NC(=O)Nc1ccc2c(c1)C(=O)N([C@H](C)CO)C[C@H](C)[C@@H](CN(C)Cc1ccc(Oc3ccccc3)cc1)O2 | / | 10.5 | 3.4 | / | -2.2
Cc1ccc(Cc2c(-c3cccc(Br)c3)nc3ccc(Cl)cn23)cc1 | / | 1.7 | -3.4 | -0.4 | 12.6
O=C(Nc1ccc(N2CCOCC2)nc1)c1ccccc1Cl | 54.3 | 0.2 | -3.0 | 21.2 | 44.7*
S=C(NCc1ccc2c(c1)OCO2)Nc1ccc2nsnc2c1 | 32.5 | -3.4 | -12.8 | -4.3 | 56.1*
COc1cc(OC)c(N(C)S(=O)(=O)c2cccc(C(=O)Nc3nc(C)cs3)c2)cc1Cl | -9.5 | 2.2 | -23.8 | -1.3 | 0.6
Cc1noc(C)c1COc1ccc(C(=O)Nc2cccnc2)cc1 | 2.3 | 0.4 | -7.2 | -1.6 | /
CCOC(=O)Nc1ccc(OC)c([N+](=O)[O-])c1 | -8.9 | -1.6 | 17.6 | 1.8 | -4.2
Nc1ccc(C(=O)OCc2nc3cc4ccccc4cc3[nH]2)cc1 | 8.8 | -1.3 | -23.5 | 1.1 | /
O=c1c2sc(-c3ccccc3)cc2nc2n1CCCCC2 | / | -1.4 | / | 56.1* | /
CC1Cc2ccccc2N1S(=O)(=O)c1cnc(Cl)c(Cl)c1 (stereo not drawn) | -12.8 | 6.1 | 4.4 | -10.3 | -13.4
Clc1ccc(-c2nnc(-c3cccnc3)o2)cc1 | / | -0.6 | 3.0 | 8.5 | 46.9*
Cc1cccc(S(=O)(=O)N2CCCCN3[C@H](CO)[C@H](c4ccc(C#CC(C)C)cc4)[C@H]3C2)c1 | / | 3.0 | -26.9* | / | /
CCc1ccc(NC(=O)C2CCCN2C(=O)NC2CCCCC2)cc1 (stereo not drawn) | -9.2 | 2.6 | 10.2 | 1.0 | -1.8
C[C@H]1CN([C@@H](C)CO)C(=O)CCCn2cc(nn2)CO[C@@H]1CN(C)Cc1ccccc1 | / | -1.4 | 3.6 | / | -6.6
Cc1cccc(-n2c(C)cc(C(=O)NC3CCCCC3)c2C)c1 | 63.3 | -0.2 | / | 21.2 | 15.9
CCOC(=O)C1CCCN(C(=O)c2ccc3c(c2)OCCO3)C1 (stereo not drawn) | 11.1 | 0.6 | 10.7 | 0.8 | 7.1
COc1ccc(N2c3ccccc3CN(Cc3ccccc3)[C@@H](C)[C@H]2Cc2cccnc2)cc1 | / | 25.3* | -7.6 | -1.9 | -6.3
C=CCOc1ccc(CN(C)C(=O)C2CCCO2)cc1 (stereo not drawn) | 14.0 | 1.1 | 3.5 | 0.6 | 9.8
C[C@H]1CN([C@@H](C)CO)S(=O)(=O)c2ccc(-c3ccc(F)cc3)cc2O[C@@H]1CN(C)C(=O)Nc1ccccc1F | / | -1.5 | -5.4 | / | 1.0
COc1ccc(N=Cc2nc(-c3ccccc3)oc2OC(=O)c2ccccc2)cc1 | -11.3 | -2.5 | -1.0 | 54.3* | /
CCc1ccc(/C=N/NC(=O)c2nnn(-c3nonc3N)c2C(C)C)cc1 | 12.2 | -5.0 | 1.1 | -1.0 | 9.0
C[C@H](CO)N1C[C@H](C)[C@H](CN(C)C(=O)C2CC2)Oc2cc(C#Cc3ccccn3)ccc2S1(=O)=O | / | -2.1 | -0.8 | / | -0.7
O=C(COc1ccccc1)N1CCc2ccccc21 | 34.2 | -18.7 | -4.0 | / | /
COc1cc(C=O)ccc1Oc1cnccn1 | 18.7 | -0.1 | 11.2 | -5.2 | -19.7
SMILES | MITF TRPM1 HTS | MLL AF4-AF9 inh | Ecoli rRNA inh | Wnt bcat act | esBAF inh
O=C(NNC(=O)c1cccc2ccccc12)c1ccc(Cl)cc1Cl | 18.0 | 1.5 | -4.9 | -5.7 | 61.3*
COc1ccccc1/C=C/C(=O)c1ccc(Cl)cc1 | 34.5 | / | / | / | 13.6
Cc1ccc(Nc2nnns2)cc1 | 7.3 | / | / | / | /
CCN(c1ccccc1)S(=O)(=O)c1ccc(OC)c(NC(=O)c2ccco2)c1 | / | -1.7 | -19.2* | -6.2 | -7.1
Cc1cc(CNC(=O)COc2ccccc2)c2ccccc2n1 | -7.5 | 1.3 | 13.2 | -0.2 | /
C#CCN(C(=O)C1CCC(=O)N(CCc2cccc(F)c2)C1)C1CCCCC1 (stereo not drawn) | / | -0.1 | -3.6 | 32.6* | /
O=c1c2cc(N3CCOCC3)ccc2[nH]c(=S)n1Cc1ccc(Cl)cc1 | 59.6 | / | / | / | 54.4*
CCOC1=C2CN(S(=O)(=O)c3ccc(C)cc3)[C@H](c3ccccc3)C[C@@H]2N(S(C)(=O)=O)[C@H](c2ccccc2)C1 | / | 0.0 | 11.8 | -4.2 | -4.2
N#Cc1ccsc1NC(=O)c1ccc2ncsc2c1 | / | -1.5 | / | 17.8 | 71.4*
